# Most compounds without a hit are left out; they make up all but 2.8% or so of the library.
# KDM5B inhibitor = KDM5B demethylase inhibition; KDM5B demethylase, FDH-coupled NADH fluorescence (FDH is formaldehyde dehydrogenase); Potency, µM (highest dose often 57.7 µM), hits mostly inhibitors; AID 1347165; 220,000 compounds, 2.6% hits; active = well fitted inhibition curve with a large enough effect; inconclusive = small, poorly fitted or top-dose-only effect; inactive = no such curve, though single readings can be large or run the other way; also: potency is read from the fitted curve at half-maximal effect; 0% is about no effect; nearly all actives have a fitted effect of over 70% in size
#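 Compound dilutions met 200 nM (final) KDM5BΔAP for 10 min at room temperature before substrate addition. The substrate mix held 12.5 µM H3K4me3 with cofactors 25 µM α-ketoglutarate and 50 µM Fe²⁺. NADH signal gain over 30 min defined activity.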
# IP6K1 inh = inhibitors of human IP6K1; IP6K1 kinase, ADP-Glo luminescence, 2 h; active compounds read low; activity change, % (series mostly up to about 58 µM); 140,000 compounds, 0.81% hits; AID 1645851; in the data active = activity change below about -25%; also: % is scaled to controls: 0 for no effect and ±100 for the full control effect
# Target sequence (Q92551 whole entry, looked up): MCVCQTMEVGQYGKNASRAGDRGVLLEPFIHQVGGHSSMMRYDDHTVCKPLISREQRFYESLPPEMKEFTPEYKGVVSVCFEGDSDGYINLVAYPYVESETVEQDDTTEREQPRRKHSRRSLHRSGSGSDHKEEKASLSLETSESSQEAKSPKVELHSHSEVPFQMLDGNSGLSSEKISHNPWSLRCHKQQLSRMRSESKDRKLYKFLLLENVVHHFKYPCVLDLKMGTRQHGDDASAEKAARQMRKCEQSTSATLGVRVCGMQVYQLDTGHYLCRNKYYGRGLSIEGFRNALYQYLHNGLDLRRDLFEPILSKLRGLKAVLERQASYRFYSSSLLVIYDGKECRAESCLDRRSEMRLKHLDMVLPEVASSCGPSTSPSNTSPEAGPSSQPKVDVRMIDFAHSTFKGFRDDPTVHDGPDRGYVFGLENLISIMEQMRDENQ
#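 ADP-Glo luminescence measures ADP made by human IP6K1 during a 2 h RT reaction with ATP/IP6 (mix at 1.3 mM/130 uM); top library doses 57.5 and 19.1 uM final.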
# Active calls of the source: *; i = inactive; ? = inconclusive; nt = no result shown.
SMILES,KDM5B inhibitor,IP6K1 inh
CC(C)(C)CC(=O)NCC(=O)O,i,nt
O=C(CNC(=O)c1ccccc1)NCc1nnc2ccc(-c3ccccc3)nn12,31.6µM*,4.3
Cn1cccc1-c1noc(C2CCN(C(=O)CCc3nc4ccccc4s3)C2)n1 (stereo unspecified),nt,40.1
COc1cccc(CN2CC3(CCN(C)C3)c3cc(C(=O)NC4CCCCC4)ccc32)c1 (stereo unspecified),35.5µM*,-1.8
COc1ccc(CCc2nc3nccc(-c4ccc(F)cc4)n3n2)cc1OC,i,6.2
Cc1ccc2nc(C)c(C(=O)N(C)CCOc3ccccc3F)cc2c1,i,nt
COCc1ccc2c(c1)c(OC(C)(C)C(=O)NC1CC1)nn2CCC(C)C,39.8µM*,-7.1
CC(=O)Oc1c(-c2ccc(NC(=O)c3ccco3)cc2)c(-c2cccc(F)c2)nn1-c1ccc(C)cc1,?,15.8
COc1cc(F)cc(-c2cccc(COc3cnc4c(ccn4CC(=O)O)c3)c2)c1,35.5µM*,-5.8
CCCCCNC(=O)c1cccc(-c2ccc(OC)nn2)c1,nt,26.0
CCc1n[nH]c(CC2CCN(C(=O)c3ccc(OC)c(OC)c3)CC2)n1,i,-4.1
C#CCOC(=O)CCC(=O)NCCCCCCCCCCCC,i,nt
COCc1ccc2c(c1)c(OC(C)(C)C(=O)NCCN1CCOCC1)nn2Cc1cccnc1,i,-5.4
COc1ccc(Br)cc1C(=O)Nc1c(NCc2ccccc2)c2ccccc2oc1=O,i,nt
Cn1cccc1CN1CC(N2CCc3ccccc32)C1,?,0.3
COCCNC(=O)c1nc(-c2cccc(C(F)(F)F)c2)c2cnccn12,25.1µM*,0.0
CS(=O)(=O)N1CCc2ccc(C(=O)NCCN3CCc4ccccc4C3)cc21,28.2µM*,-3.6
COc1cccc(-c2cc3c(=O)n(CC(O)c4cccc(C#N)c4)ccn3n2)c1 (stereo unspecified),22.4µM*,-7.8
COc1ccc(CN2CCNc3cnc(Nc4ccccc4)cc3C2)cc1O,39.8µM*,-20.7
c1ccc(-c2cc(NCCCOc3cccnc3)n3nccc3n2)cc1,22.4µM*,1.9
Cn1c(CNC(=O)c2cc3c(s2)CN(C2CC2)C3)nc2ccccc21,12.6µM*,8.7
Cc1ccc(F)c(C(CC(=O)NCc2ccco2)c2c[nH]c3ccc([N+](=O)[O-])cc23)c1 (stereo unspecified),i,6.5
Cc1nn(-c2ccccc2)c2c1C(C(C)C)N(C1CCN([S+](C)(=O)[O-])C1)C2=O (stereo unspecified),nt,-1.5
CCOc1cc(C2C(C(=O)OC)=C(C)NC3=C2C(=O)c2ccccc23)c(Br)cc1OC (stereo unspecified),?,-2.2
COc1ccc(C(=O)OCc2cc(=O)n3oc(C)cc3n2)cc1NC(=O)C(C)(C)C,i,nt
SMILES,KDM5B inhibitor,IP6K1 inh
O=C(C1CCCN1c1nc2ncccc2o1)N1CCOCC1 (stereo unspecified),28.2µM*,-5.5
OCC1CN(Cc2ccccc2)CC12CCN(Cc1ccncc1)CC2 (stereo unspecified),?,13.4
CCOC(=O)c1cc2c(=O)n3ccccc3nc2n(Cc2ccco2)c1=NC(=O)c1ccc(C)c(C)c1,?,-6.7
CC(C)c1noc(-c2cccn3c(CNC(=O)CCC4CCCC4)nnc23)n1,15.8µM*,10.7
COCCn1cnc2ccc(-c3cccnc3OC)nc2c1=O,39.8µM*,11.3
CC(C)COc1ccc(/C=C(/C#N)c2ccc(Cl)cc2)cc1,i,nt
CCCCC(=O)N1CCc2c(nc3cc(-c4ccccc4Cl)[nH]n3c2=O)C1,?,25.2
Cc1cc(C(F)(F)F)nc(Sc2nc(C)cc(C)c2C#N)n1,i,nt
O=C(COC(=O)c1cccc(S(=O)(=O)N2CCCC2)c1)Nc1ccc(Cl)cn1,i,nt
O=C(NCCc1ccccc1F)c1cc(Br)cn2ccnc12,28.2µM*,-14.8
COC(=O)[C@@H]1Cc2nc[nH]c2CN1C(=O)c1ccc(-c2ccccc2)cc1,i,12.0
O=C(C1CCCCC1)N1CCC2(CC1)NCc1ccccc1NC2=O,i,5.9
Cc1cn2nc(C(=O)Nc3ccc4c(c3)OCCO4)cc2c(N2CCCC2)n1,25.1µM*,7.8
CC(=O)c1c(C)[nH]c(C(=O)OC(c2ccccc2)c2ccc(Cl)cc2)c1C (stereo unspecified),i,nt
CN(C)C(=O)c1ccnc2[nH]ccc12,126µM*,-3.0
O=C(c1cc2ccccc2oc1=O)N(Cc1ccco1)Cc1ccccc1Cl,i,nt
O=C(NCc1cccs1)C1CCCCN1Cc1ccc(-c2ccsc2)cc1 (stereo unspecified),nt,7.7
COc1ccc(C(=O)NC2CCN(c3cc(-c4ccc(OC)cc4)[nH]n3)CC2)cc1,?,15.3
COc1cccc(NC(=O)C(C)Sc2ncnc3nc[nH]c23)c1 (stereo unspecified),i,nt
COc1cccc(CN2CCCOCCNC(=O)[C@@H]3CCCC[C@@H]32)c1,i,-1.2
